# Calls of active or inactive are those of the source. Calls follow the shape of the dose curve; as a rule, active = well fitted curve in the direction sought with a large enough effect; inactive = no such curve, though single readings can be large or run the other way.
# Test: Retest of LOPAC molecules that induce DNA re-replication in MCF 10A normal breast cells.
# Excerpt: NIH Molecular Libraries Probe Production Network [MLPCN] NIH Chemical Genomics Center [NCGC] MLPCN Grant: Fast Track K99 CA136555 Assay Provider: Melvin DePamphilis, NICHD, NIH Assay Overview Eukaryotic cells normally restrict genome duplication to once per cell division. When this process is aberrant, DNA re-replication occurs when cells reinitiate DNA replication before the first round of replication is complete. DNA re-replication induces the DNA damage response, arrests cell proliferation, and triggers apoptosis. The cell cycle components cyclin A, Cdt-1, Cdc6 and geminin are critical regulators of this process and their misregulation results in DNA re-replication in normal and cancer cells. To identify compounds that induce re-replication in normal cells, an image-based assay was used to measure DNA content of nuclei, as detected by the fluorescent DNA binding dye, Hoechst. Cell nuclei were imaged by a fluorescence scanning plate imager and compounds that induce DNA re-replication were identified by the increase of nuclei with elevated fluorescence intensity.
# Assay Protocol Summary For screening, 250 cells in 5 uL/well were dispensed into black clear 1536-well plates (Aurora) using a solenoid-based dispenser. Following transfer of 23 nL compound or DMSO vehicle by a pin tool, the plates were incubated 48 hr at 37 C and 5% CO2. After addition of 1 uL/well Hoescht stain, the plates were incubated 40 min at 37 C, 5% CO2 and total intensity of fluorescent objects (nuclei) were enumerated by an Acumen Explorer Ex3 (TTP LabTech) fluorescence scanning plate imager (405 nm excitation, 500-530 nm emission). Keywords: NIH Roadmap, MLPCN, MLI, MLSMR, qHTS, NCGC, DNA replication, cancer
row,Structure (SMILES),Potency
1,CC(=O)O[C@H]1C(=O)[C@@]2(C)C([C@H](OC(=O)c3ccccc3)[C@]3(O)C[C@H](OC(=O)[C@H](O)[C@@H](NC(=O)c4ccccc4)c4ccccc4)C(C)=C1C3(C)C)[C@]1(OC(C)=O)CO[C@@H]1C[C@@H]2O (stereo not given in full),0.0534 µM (active)
2,O=c1cc(-c2ccccc2)[nH]c2nc(Cl)ccc12,5.34 µM (active)
3,C[C@@H](Oc1ccc(Oc2cnc3ccc(Cl)cc3n2)cc1)C(=O)O,inactive
4,COc1cc2c(cc1O)CC[C@@H]1[C@@H]2CC[C@]2(C)[C@@H](O)CC[C@@H]12,4.76 µM (active)
5,CCCCCCN(CCCCCC)C(=O)Cc1c(-c2ccc(F)cc2)[nH]c2ccccc12,inactive

# Source: PubChem BioAssay AID493166 (National Center for Advancing Translational Sciences (NCATS), 2011)
